Assay outcomes deposited in PubChem BioAssay by University of Kansas High Throughput Screening Laboratory.
This is a sample that favours compounds with a hit; in the whole collection about 3.5% have one here.
Pf apPOL inh – Pf-apPOL DNA polymerase inhibition | inhibition, % at 10 µM | hit rate 0.25% among 210,000 | Recombinant Pf-apPOL, molecular beacon fluorescence, 1.5 h
mHTT-CaM PPI inh – inhibitors of human mutant huntingtin-calmodulin interaction. P42858. AlphaScreen His-mHTT/GST-CaM binding, luminescence. inhibition, % at 15 µM. hit rate 3.6% among 190,000;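 note: 0% = both proteins with DMSO and 100% = one protein alone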
Starred values were filed as active, the others as inactive; ! = repeats disagree. Cut-off read from the data, not from the text of the source: active = inhibition above about 50%; inactive = the rest.

Screening O=c1[nH]c2ccccc2n1CCCSc1nccc2ccccc12 returned Pf apPOL inh -8 and mHTT-CaM PPI inh 100*.
O=C1Nc2ccc(Cl)cc2/C1=C/c1ccccc1F was read as Pf apPOL inh 7 and mHTT-CaM PPI inh 19.
`CCc1nc(COC)cc(=O)[nH]1` gave Pf apPOL inh 5 and mHTT-CaM PPI inh -3.
NC(=O)c1c(Nc2ccc3c(c2)OCO3)sc(C(=O)c2ccc(Cl)cc2)c1N was read as Pf apPOL inh -4 and mHTT-CaM PPI inh 56*.
For COc1ccccc1NC(=O)C1CC(Cl)=CCC1C(=O)O (stereo not drawn) the results were Pf apPOL inh 0 and mHTT-CaM PPI inh 3.
For Cc1cc(C)n(CCNC(=O)c2ccccc2C(F)(F)F)n1 the results were Pf apPOL inh -3 and mHTT-CaM PPI inh -17.
COc1cc2c(cc1OC)C(C(=O)NCc1cccnc1)C1c3ccccc3CCN1C2=O (stereo not drawn) was read as Pf apPOL inh -4 and mHTT-CaM PPI inh -5.
For O=C(O)Cn1c2ccccc2c2nnc(SCC(=O)Nc3cccc(Br)c3)nc21 the results were Pf apPOL inh -3 and mHTT-CaM PPI inh 25.
O=C(c1cccc(F)c1)c1coc2ccc(Cl)cc2c1=O was read as Pf apPOL inh -11 and mHTT-CaM PPI inh 26.
`CCCN1CCN(c2ncc3c(n2)CCN(Cc2ccc(Cl)cc2)C3)CC1` gave Pf apPOL inh 0 and mHTT-CaM PPI inh 47.
CCOc1ccc(-c2ccc(SCCN3CCCCC3)nn2)cc1 was read as Pf apPOL inh 0 and mHTT-CaM PPI inh 2.
`O=C(CCCN1C(=O)c2cccnc2C1=O)Nc1ccc(OC(F)(F)F)cc1` gave Pf apPOL inh -15 and mHTT-CaM PPI inh 5.
For C=CSc1sc(Cl)c(N2CCCC2)c1[N+](=O)[O-] the results were Pf apPOL inh 6 and mHTT-CaM PPI inh 75*.
`O=C(CSc1nc2ccccc2[nH]1)Nc1cc(C(F)(F)F)ccc1Cl` gave Pf apPOL inh -4 and mHTT-CaM PPI inh 50*.
`CC(=O)Nc1ccc(NC2=CC(=NS(=O)(=O)c3ccc(C)cc3)c3ccccc3C2=O)cc1` gave Pf apPOL inh -1 and mHTT-CaM PPI inh 39.
Screening O=C(NCCCN1CCCCC1)c1ccc(N2CCNC(c3ccccc3)C2)nc1 (stereo not drawn) returned Pf apPOL inh -5 and mHTT-CaM PPI inh 4.
O=[N+]([O-])c1ccc(C2Nc3cc(Cl)cc(Cl)c3C3C=CCC32)cc1 (stereo not drawn) was read as Pf apPOL inh -5 and mHTT-CaM PPI inh 60*.
For N#Cc1c(-c2ccccc2)cc(-c2ccccc2)nc1SCc1ccccc1 the results were mHTT-CaM PPI inh -9.
`O=C(O)c1ccc([N+](=O)[O-])c2c1NC(c1ccccc1)C1CC=CC21` (stereo not drawn) gave Pf apPOL inh -7 and mHTT-CaM PPI inh 80*!.
Screening CC1=NOC(=O)/C1=C/c1ccc(OCc2ccc(C)cc2)c(Cl)c1 returned Pf apPOL inh -5 and mHTT-CaM PPI inh 33.
O=C(c1ccccc1Br)N1CCC(c2nnc(-c3ccc(F)cc3)o2)CC1 was read as Pf apPOL inh -3 and mHTT-CaM PPI inh -8.
`COc1ccccc1NC(=O)Cn1c(C(C)C)nc2c(c1=O)CCN(Cc1ccccc1)C2` gave Pf apPOL inh -3 and mHTT-CaM PPI inh 21.
For O=S1(=O)CCC(S(=O)(=O)NCc2ccco2)C1 (stereo not drawn) the results were Pf apPOL inh -2 and mHTT-CaM PPI inh 2.
For Cc1cccc(C(=O)NCC2CCCO2)c1 (stereo not drawn) the results were Pf apPOL inh -3 and mHTT-CaM PPI inh -1.
`Cc1cc(C(=O)Nc2ccc(NC(=O)c3ccccc3)cc2)ccc1[N+](=O)[O-]` gave Pf apPOL inh 7 and mHTT-CaM PPI inh -4.
Screening Cn1cnnc1C1CCN(C(=O)Cc2c(F)cccc2Cl)CC1 returned Pf apPOL inh 3 and mHTT-CaM PPI inh 2.
For Cc1ccc(C(=O)N2CCc3c(nc4cc(-c5ccccc5Cl)[nH]n4c3=O)C2)cn1 the results were Pf apPOL inh 2 and mHTT-CaM PPI inh 25.
For CCc1cc(=O)n(CC(=O)N2CCc3ccccc32)c(N)n1 the results were Pf apPOL inh -1 and mHTT-CaM PPI inh -10.
Screening CCOC(=O)Cc1csc(NC(=O)c2ncccn2)n1 returned Pf apPOL inh -16 and mHTT-CaM PPI inh 84*.
Cc1cc(C)c2oc(=O)n(C3CCN(C(=O)COc4ccccc4)CC3)c2c1 was read as Pf apPOL inh -3 and mHTT-CaM PPI inh 73*.
Screening CCC1=NN(C(=O)c2ccc(Cl)cc2)C(O)(C(F)(F)F)C1 (stereo not drawn) returned Pf apPOL inh 94* and mHTT-CaM PPI inh 8.
COc1ccccc1/C=C1\SC(=O)N(CNc2cccc(Br)c2)C1=O was read as Pf apPOL inh -4 and mHTT-CaM PPI inh 1.
For Cc1ccc(N2CCn3c2nnc(C(=O)NCc2cccs2)c3=O)cc1 the results were Pf apPOL inh 0 and mHTT-CaM PPI inh -13.
For C=CCc1cccc(OC)c1OCCCCn1cnc2ccccc2c1=O the results were Pf apPOL inh 2 and mHTT-CaM PPI inh -16.
`COc1ccc(C2=N/C(=C\c3ccccc3Cl)C(=O)O2)c(Cl)c1` gave Pf apPOL inh -3 and mHTT-CaM PPI inh -1.
For COc1cc(C(Nc2cc(C)ccn2)c2ccc3ccc(C)nc3c2O)cc(OC)c1OC (stereo not drawn) the results were Pf apPOL inh 2 and mHTT-CaM PPI inh 89*.
Screening CCCCC(=O)NC(c1ccc(OC)cc1)c1cc(Cl)c2cccnc2c1O (stereo not drawn) returned Pf apPOL inh 10 and mHTT-CaM PPI inh 26.
`Cn1cnnc1SCC(=O)c1cccs1` gave Pf apPOL inh 98* and mHTT-CaM PPI inh -5.
COc1ccc(C(=O)C[n+]2cc(Br)cc3ccccc32)cc1[N+](=O)[O-] was read as Pf apPOL inh 0 and mHTT-CaM PPI inh 44.
N#CC1=C(N)C(C#N)(C#N)C(c2ccc(Cl)c(Cl)c2)C2CCCC=C12 (stereo not drawn) was read as Pf apPOL inh 6 and mHTT-CaM PPI inh 100*.
For COc1ccc(CNC2CCCC2)cc1Br the results were Pf apPOL inh -7 and mHTT-CaM PPI inh 0.
For CCN1C(=O)Cc2ccccc2C1C(=O)NCc1cccc(OC)c1 (stereo not drawn) the results were Pf apPOL inh 1 and mHTT-CaM PPI inh 3.
For N#Cc1cccc(C(=O)NC2CCCC(OC(=O)Nc3ccccc3)C2)c1 (stereo not drawn) the results were Pf apPOL inh -2 and mHTT-CaM PPI inh -2.
Screening Cc1cc2c3c(c(Br)cc(S(=O)(=O)O)c3n1)C(=O)c1ccccc1-2 returned Pf apPOL inh 2 and mHTT-CaM PPI inh 99*.
`O=C(Cc1cccs1)N1CCc2nc3cc(-c4ccccc4Cl)[nH]n3c(=O)c2C1` gave Pf apPOL inh 25 and mHTT-CaM PPI inh 52*.
`O=C(c1csc(N2CCN(c3ccc(Cl)cc3)CC2)n1)N1CCCCC1` gave Pf apPOL inh -4 and mHTT-CaM PPI inh 10.
Cc1c(C2C3=C(CC(C)(C)CC3=O)OC3=C2C(=O)CC(C)(C)C3)c(=O)n(C)n1-c1ccccc1 was read as Pf apPOL inh 0 and mHTT-CaM PPI inh -1.
For O=C(c1ccccc1)N1CCCC2(CC(c3ccc(Cl)cc3)=CO2)C1 (stereo not drawn) the results were Pf apPOL inh 0 and mHTT-CaM PPI inh 100*.
COc1cccc(OCc2cc(C3Nc4ccccc4C(=O)N3Cc3ccco3)ccc2OC)c1 (stereo not drawn) was read as Pf apPOL inh -8 and mHTT-CaM PPI inh 28.
